{"source": "PubChem BioAssay AID2673", "about": "(National Center for Advancing Translational Sciences (NCATS), 2010)", "note": "Results filed as inconclusive are left out. Unmarked numbers belong to inactive results. Active and inactive are the calls of the source. Calls come from the whole dose curve; as a rule, active = well fitted activation curve with a large enough effect; inconclusive = small, poorly fitted or top-dose-only effect; inactive = no such curve, though single readings can be large or run the other way.", "data": [{"assay": "qHTS Multiplex Assay to Identify Dual Action Probes in a Cell Model of Huntington: Cytoprotection confirmation (ATP)", "conditions": "PC12 HttQ103 induced, ATP luminescence 40 h; series mostly up to 46.1 µM; cytoprotection, positive = protection: at the top concentration", "source_text": "NIH Chemical Genomics Center [NCGC]\nNIH Molecular Libraries Probe Production centers Network [MLPCN]\nAssay Submitter (PI): Wei Zheng\nHuntington's disease is a neurodegenerative disorder caused by a trinucleotide repeat expansion in Exon 1 of the Huntingtin gene. The CAG trinucleotide encodes glutamine and polyglutamine expansions cause cell death in selective areas of the brain. Huntington polyglutamine repeats have the tendency to form aggregates which are observable in later stages of the disease. The exact nature of the aggregates, whether toxic, protective, or insignificant, is unclear.\nA stable PC12 cell line containing a gene fusion of Exon 1 of the Huntingtin gene linked to GFP under the control of the inducible ecdysone promoter were used as the cell-based model of Huntington Disease for high throughput screening. Exon 1 of the Huntingtin gene contained an expansion of 103 polyglutamines (Q103) which, when expressed, caused cell death and distinct, bright GFP aggregates. The amount of cell death and the size and intensity of GFP aggregates increased over time and induction level. The cell death were quantified with a measurement of ATP content in the cells. A maximal 40-50% of cell death was observed when the Huntington gene was induced in this cell line.\nWe optimized this assay in a homogeneous 1536 well format. A quantitative high throughput screen (qHTS) was conducted on the PC12 cells which were induced to express the toxic fusion construct. Small molecules which prevented cell death were identified by using a luminescent ATP quantification method (Perkin Elmer's ATPlite).\nPC12 cells stably containing a construct with an ecdysone inducible promoter expressing GFP fused to the exon 1 of HTTQ103 (Huntington protein which containing a 103 ployglutamine expansion) were used.\nNCGC Assay Protocol Summary:\nSequence, Parameter, Description\n1, Reagent, 5 uL 1500 cells/well 1536 TC treated White clear bottom plate\n2, Compound, 23 nL Tebufenozide inducer (100 nM final) to all columns\n3, Compound, 23 nL 40 uM to 0.5 nM Libraries\n5, Reagent, 5 ul ATPLite cell death assay reagent\n6, Detector, 4 sec integration with a Viewlux Luminescent\nMedia consisted of phenol red free DMEM + 5% equine serum (Hyclone # SH30072.03 ), 5% supplemented Bovine Calf Serum (Hyclone # SH30074.03 ), 1x pen/strep, no G418", "units": {"cytoprotection, positive = protection": "%"}, "values": [{"smiles": "CC(=O)c1ccc(-c2csc3ncnc(Sc4nnnn4C)c23)cc1", "cytoprotection, positive = protection": -23.7}, {"smiles": "Cn1nnnc1Sc1ncnc2scc(-c3cnc(N)nc3)c12", "Potency": "35.5 µM (active)"}, {"smiles": "Cn1nnnc1Sc1ncnc2scc(-c3cc4ccccc4o3)c12", "cytoprotection, positive = protection": -107}, {"smiles": "Fc1ccc(N2CCN(c3ncnc4nc[nH]c34)CC2)cc1", "cytoprotection, positive = protection": -30.4}, {"smiles": "Cc1ccc(-c2csc3ncnc(Sc4nnnn4C)c23)cc1", "Potency": "35.5 µM (active)"}, {"smiles": "O=C(N/N=C/c1ccc(O)c(O)c1)c1ccc(CSc2cccc3cccnc23)cc1", "cytoprotection, positive = protection": -39}, {"smiles": "CCOC(=O)c1noc(C)c1C(=O)Nc1cccc(F)c1", "cytoprotection, positive = protection": -11.4}, {"smiles": "Cn1nnnc1Sc1ncnc2scc(-c3ccc4ccccc4c3)c12", "Potency": "12.6 µM (active)"}, {"smiles": "Cn1nnnc1Sc1ncnc2scc(-c3ccc(F)cc3)c12", "Potency": "25.1 µM (active)"}, {"smiles": "CCN(CC)CCNc1ccc(CO)c2sc3ccccc3c(=O)c12", "cytoprotection, positive = protection": -91.3}, {"smiles": "O=C(NCN1C(=O)C2C3C=CC(C3)C2C1=O)Nc1ccccn1", "note": "(stereo not given)", "cytoprotection, positive = protection": -8.5}, {"smiles": "Cn1nnnc1Sc1ncnc2scc(-c3cccc(Cl)c3)c12", "Potency": "14.1 µM (active)"}, {"smiles": "O=c1oc2cc(O)ccc2s1", "cytoprotection, positive = protection": -5.12}, {"smiles": "O=C(Nc1cccnc1)Nc1ccccc1Cl", "cytoprotection, positive = protection": -24.8}, {"smiles": "CCc1nc(SCC(=O)N2CCCC2)c2ccccc2n1", "cytoprotection, positive = protection": -17.6}, {"smiles": "Cc1cccc(/C=N/NC(=O)c2cc3c(s2)-c2ccccc2CC3)c1", "cytoprotection, positive = protection": -29.8}, {"smiles": "C[C@@H]1CNCCN1S(=O)(=O)c1cccc2cnccc12", "cytoprotection, positive = protection": 0.336}, {"smiles": "Cc1cccc(-c2csc3ncnc(Sc4nnnn4C)c23)c1", "Potency": "31.6 µM (active)"}, {"smiles": "Cn1nnnc1Sc1ncnc2scc(-c3cccc4ccccc34)c12", "Potency": "8.91 µM (active)"}, {"smiles": "O=C(O)c1cc(=O)c2ccc(Cl)cc2[nH]1", "cytoprotection, positive = protection": 8.97}, {"smiles": "Cn1nnnc1Sc1ncnc2scc(-c3ccccc3C#N)c12", "Potency": "28.2 µM (active)"}, {"smiles": "Cc1cc(C)nc(Sc2nc(C)nc3c2oc2ccccc23)n1", "cytoprotection, positive = protection": -2.25}, {"smiles": "CC(=O)Nc1ccc(S(=O)(=O)N2CCSC2c2ccccc2)cc1", "note": "(stereo not given)", "cytoprotection, positive = protection": 9.67}, {"smiles": "C=C1CCC2[C@](C)(CO)[C@H](O)CC[C@@]2(C)[C@@H]1C/C=C1/C(=O)OC[C@H]1O", "note": "(stereo not given in full)", "cytoprotection, positive = protection": -69.3}, {"smiles": "Cn1nnnc1Sc1ncnc2scc(-c3ccc4c(=O)ccoc4c3)c12", "cytoprotection, positive = protection": -107}, {"smiles": "Cc1nnsc1C(=O)N/N=C/c1ccc2ccccc2c1O", "cytoprotection, positive = protection": -67.4}, {"smiles": "Cc1noc(C)c1COC(=O)Cc1ccc(Cl)cc1", "cytoprotection, positive = protection": 8.35}, {"smiles": "COc1ccc2c(c1)-c1c(ssc1=S)C(C)(C)N2", "cytoprotection, positive = protection": 4.29}, {"smiles": "COc1ccc(-c2[nH]ncc2-c2ccc3c(c2)OCCO3)c(O)c1", "cytoprotection, positive = protection": -4.71}, {"smiles": "Cn1nnnc1Sc1ncnc2scc(-c3cccc([N+](=O)[O-])c3)c12", "Potency": "25.1 µM (active)"}, {"smiles": "CCc1ccc2oc(-c3cc(N)ccc3O)nc2c1", "cytoprotection, positive = protection": -77.5}, {"smiles": "CN(C)CCCSc1ccccc1NC(=O)/C=C\\c1ccccc1", "cytoprotection, positive = protection": -24.2}, {"smiles": "CC(C(=O)O)c1ccc(CC2CCCC2=O)cc1", "note": "(stereo not given)", "cytoprotection, positive = protection": -43.9}, {"smiles": "Cn1nnnc1Sc1ncnc2scc(-c3ccc(C(=O)OC(C)(C)C)cc3)c12", "cytoprotection, positive = protection": -75.7}, {"smiles": "Cn1nnnc1Sc1ncnc2scc(-c3ccc(S(C)(=O)=O)cc3)c12", "Potency": "17.8 µM (active)"}, {"smiles": "COc1ccc(C2=Nc3cc(C)ccc3OC2)cc1", "cytoprotection, positive = protection": -74.7}, {"smiles": "Cn1nnnc1Sc1ncnc2scc(-c3cccc(F)c3)c12", "Potency": "14.1 µM (active)"}, {"smiles": "COc1cccc(C(=O)Nc2ccc(F)c(F)c2F)c1", "cytoprotection, positive = protection": -15.2}, {"smiles": "N#CCCn1c(Cl)nc2ccccc21", "cytoprotection, positive = protection": -11.9}, {"smiles": "Cn1nnnc1Sc1ncnc2scc(-c3ccc[nH]3)c12", "Potency": "12.6 µM (active)"}]}]}
